Screens from PubChem BioAssay.
An excerpt weighted towards active compounds, which were near 14% of everything screened.
Giardia FBPA inh = blocks Giardia fructose-bisphosphate aldolase activity; purified Giardia FBPA; Potency, µM (top dose mostly 59.6 µM), hits mostly inhibitors; 290,000 tested, 0.71% active; AID 2451; also: nearly all actives have a fitted effect of over 55% in size
Target sequence (A8B2U2 whole entry, looked up): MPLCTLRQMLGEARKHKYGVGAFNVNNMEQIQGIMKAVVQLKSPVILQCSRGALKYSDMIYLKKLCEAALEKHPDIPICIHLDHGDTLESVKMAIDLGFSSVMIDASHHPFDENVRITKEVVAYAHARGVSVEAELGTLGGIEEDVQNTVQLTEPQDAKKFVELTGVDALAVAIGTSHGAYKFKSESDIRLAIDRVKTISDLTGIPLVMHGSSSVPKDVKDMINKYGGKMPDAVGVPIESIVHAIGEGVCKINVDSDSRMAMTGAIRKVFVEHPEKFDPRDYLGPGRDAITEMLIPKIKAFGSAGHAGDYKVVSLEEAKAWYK
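Giardia FBPA (40 nM reagent) was preincubated 10 min at RT with compound (up to 57.5 uM final), then substrate plus GAPDH/TPI/NAD/arsenate coupling system with diaphorase/resazurin was added; resorufin fluorescence (525/598 nm) was read after 20 min.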
Pf growth 96h = P. falciparum growth inhibition at 96 hour, primary screen for plastid delayed-death inhibitors. Potency, µM (top dose mostly 28.7 µM), hits mostly inhibitors. 320,000 tested, 6.9% active. AID 504834. P. falciparum luciferase reporter growth, 96 h
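Readout is luminescence from an integrated firefly luciferase in P. falciparum. Red cells, 2% hematocrit and 0.05% parasitemia final, were cultured with compound through two parasite generations (96 hours) at 37 C, 5% CO2.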
HCMV inh = blocks human cytomegalovirus replication; HFF cells, HCMV-luciferase reporter, 72 h; active compounds read low; activity change, negative = inhibition, % at 57.5 µM; 410,000 tested, 4.5% active; in the data active = activity change below about -60%; inconclusive = no clear call, values can overlap the other calls; inactive = above about -39%
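Human foreskin fibroblasts infected with luciferase-reporter HCMV at MOI 1 PFU/cell, compounds at two doses. Luciferase measured 72 h post infection; normalized to buffer-only basal and Salinomycin (10uM) controls.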
Pf growth 48h = P. falciparum growth inhibition at 48 hours (one generation). P. falciparum luciferase growth in erythrocytes, 48 h. Potency, µM (highest dose often 28.7 µM), most hits filed as inhibitors. 310,000 tested, 5.9% active
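Compounds are pin-transferred into medium, infected erythrocytes (2% hematocrit, 0.1% parasitemia final) are added, and plates sit one parasite generation at 37 C in 5% CO2. Detection reagent is then added and luminescence measured.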
Sm TGR block = blocks Schistosoma mansoni thioredoxin glutathione reductase. Potency, µM (top dose mostly 114 µM), usual class: inhibitors. 360,000 tested, 3% active. purified TGR, DTNB reduction, TNB absorbance 405 nm; also: nearly all actives have a fitted effect of over 60% in size
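TGR 20 nM + NADPH 100 uM (dispensed conc.), cpd preinc 15 min RT; start with NADPH (500 uM addition) then DTNB (15 mM addition). Kinetic TNB absorbance, 405 nm filter. Four-parameter Hill fit across titration.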
Hits are given with their value. Unless noted, calls follow the shape of the dose curve; as a rule, active = well fitted curve in the direction sought with a large enough effect; inconclusive = small, poorly fitted or top-dose-only effect, or another doubt; inactive = no such curve, though single readings can be large; an effect the other way counts as inactive or inconclusive.

`Cc1cc(S(=O)(=O)Nc2ccc(C(=O)NCC3(N4CCCCC4)CCCCC3)cc2)ccc1F` gave Pf growth 96h 13µM, HCMV inh inactive, Pf growth 48h inconclusive and Sm TGR block inactive.
`COc1cc(OC)cc(-c2c(-c3cccs3)c3cc(Br)ccc3n2C)c1` gave Pf growth 96h inconclusive, HCMV inh inactive, Pf growth 48h inconclusive and Sm TGR block inconclusive.
`Cc1ccc(-c2cc(C(=O)N/N=C/c3ccc([N+](=O)[O-])o3)c3ccccc3n2)o1` gave Pf growth 96h 3.3µM, HCMV inh inactive, Pf growth 48h inactive and Sm TGR block 40µM.
For O=C(Oc1c(Cl)cc(Cl)c2cccnc12)c1cccs1 the results were Giardia FBPA inh inactive, Pf growth 96h inactive, HCMV inh inconclusive, Pf growth 48h inconclusive and Sm TGR block inconclusive.
Screening CCOc1ccc(-c2cc3c(=O)n(Cc4nc(-c5ccccc5OCC)oc4C)ccn3n2)cc1Cl returned HCMV inh inactive and Sm TGR block inactive.
COc1ccc(CCN(C)C2CC(=O)N(c3ccccc3)C2=O)cc1OC (centres undefined) was read as Giardia FBPA inh inactive, Pf growth 96h inactive, HCMV inh inactive, Pf growth 48h inconclusive and Sm TGR block 11µM.
CC(=O)c1ccc(N2CCN(S(=O)(=O)c3cc4[nH]c(=O)c(=O)[nH]c4cc3C)CC2)cc1 was read as Giardia FBPA inh inactive, Pf growth 96h inactive, HCMV inh inactive, Pf growth 48h 2.3µM and Sm TGR block inactive.
CN(C)c1cc(NC(=O)CNC(C)(C)CC(C)(C)C)c2ccccc2n1 was read as Giardia FBPA inh inconclusive, Pf growth 96h inactive, HCMV inh -60, Pf growth 48h inactive and Sm TGR block inactive.
Cc1nn(C)c2c1c(C(F)(F)F)cc(=O)n2C(C)C(=O)NCc1ccccc1 (centres undefined) was read as HCMV inh inactive and Sm TGR block inactive.
`CN(CC(=O)NCCc1ccc(Cl)cc1)S(=O)(=O)c1ccc2c(c1)c(=O)n(C)c(=O)n2C` gave Giardia FBPA inh inactive, Pf growth 96h 13µM, HCMV inh inactive and Sm TGR block inactive.
`CC1OC(OC2C(OC3C(O[C@H]4CC[C@]5(C)C6C=C[C@]78OC[C@@]9(CC[C@@H](C)[C@H](C)C97)[C@H](O)C[C@@]8(C)[C@]6(C)CC[C@H]5C4(C)C)OC(C)C(O)C3O)OC(CO)C(O)C2O)C(O)C(O)C1O` (some centres undefined) gave Giardia FBPA inh inactive, Pf growth 96h inconclusive, Pf growth 48h inconclusive and Sm TGR block inactive.
COc1ccccc1-c1cc2c(Nc3ccc(N4CCN(C)CC4)cc3)nccc2[nH]1 was read as HCMV inh inactive.
O=C(C1=C(O)C(=O)N(CCN2CCOCC2)C1c1ccc(F)cc1)c1cccs1 (centres undefined) was read as Giardia FBPA inh inactive, Pf growth 96h inactive, HCMV inh inconclusive, Pf growth 48h inactive and Sm TGR block inactive.
CN(CC(=O)Nc1ccc(Cl)c(Cl)c1)C(=O)C12CC3CC(CC(C3)C1)C2 was read as Giardia FBPA inh inactive, Pf growth 96h 7.4µM, HCMV inh inactive, Pf growth 48h inconclusive and Sm TGR block inactive.
`OCCCC1CCCN(Cc2cn[nH]c2-c2ccc(F)cc2F)C1` (centres undefined) gave Giardia FBPA inh inactive, Pf growth 96h 7.4µM, HCMV inh inconclusive, Pf growth 48h inactive and Sm TGR block inactive.
`COC(=O)c1ccccc1NC(=O)CN1C(=O)C2CCCN2c2ncc(Cl)cc21` (centres undefined) gave Giardia FBPA inh inactive, Pf growth 96h inactive, Pf growth 48h 2.94µM and Sm TGR block inconclusive.
For NC(C(=O)N[C@@H]1C(=O)N2C(C(=O)O)=C(Cl)CS[C@H]12)c1ccccc1 (some centres undefined) the results were Giardia FBPA inh inactive.
For COc1ccc(Cc2nc3ccc(C(=O)NC(C)c4cnn(C)c4)cc3o2)cc1 (centres undefined) the results were Pf growth 96h inconclusive, HCMV inh inactive, Pf growth 48h inactive and Sm TGR block inactive.
For Oc1ccc(CN2CCc3ccccc3C2)c2cccnc12 the results were Giardia FBPA inh inconclusive, Pf growth 96h 3.7µM, HCMV inh -99, Pf growth 48h inconclusive and Sm TGR block 32µM.
Screening CCn1cc(C(=O)O)c(=O)c2cc(S(=O)(=O)N3CCCCCC3)ccc21 returned Giardia FBPA inh inactive, Pf growth 96h inconclusive, HCMV inh inactive, Pf growth 48h inactive and Sm TGR block inactive.
`Cc1ccc(CNC(=O)CNC(=O)c2ccc(C(C)(C)C)cc2)n1C` gave HCMV inh inactive.
`COc1ccc(OC)c(NC(=O)C2(C)CCN2C(=O)C(C)(C)c2ccccc2)c1` (centres undefined) gave HCMV inh inactive.
C#CCOCCOCCOCCNc1nc(N2CCOCC2)nc(N2CCN(C(=O)[C@H](Cc3cc4ccccc4[nH]3)n3cc([C@@H](N)CC(C)C)nn3)CC2)n1 was read as Giardia FBPA inh inactive, Pf growth 96h 4.15µM, Pf growth 48h 2.33µM and Sm TGR block inactive.
CC(=O)ON(C(C)=O)S(=O)(=O)c1ccc(Cl)cc1 was read as Giardia FBPA inh inactive.
Screening COc1ccc(C2=CC3=C(Br)C(=O)C(C)(OC(=O)c4ccco4)C(=O)C3=CO2)cc1 (centres undefined) returned Giardia FBPA inh inconclusive, Pf growth 96h inactive, Pf growth 48h inactive and Sm TGR block 5.01µM.
For C#CCOCC1CN(C)C(=O)O1 (centres undefined) the results were HCMV inh inactive.
COc1ccc(Cl)cc1NC(=O)N1CCN(CCc2ccccc2)CC1 was read as Giardia FBPA inh inactive, Pf growth 96h inactive, HCMV inh inactive, Pf growth 48h inconclusive and Sm TGR block inactive.
`CCOC(=O)c1cnc(-n2nc(C)cc2C)nc1Nc1ccc(OC)cc1` gave Giardia FBPA inh inactive, Pf growth 96h 1.85µM, HCMV inh inactive, Pf growth 48h 4.15µM and Sm TGR block inactive.
Cc1cnc(C(=O)OCC(=O)Nc2c(Cl)cc(Cl)cc2Cl)cn1 was read as Pf growth 96h inactive, HCMV inh inactive, Pf growth 48h inactive and Sm TGR block inactive.
C[n+]1nc(Nc2ccccc2)sc1-c1ccc(C(=O)O)cc1 was read as Giardia FBPA inh inactive, Pf growth 96h inactive, Pf growth 48h inactive and Sm TGR block inactive.
`CO[C@H](C(=O)[C@@H](O)[C@@H](C)O)C1Cc2cc3cc(O[C@H]4C[C@@H](O[C@H]5C[C@@H](O)[C@H](O)[C@@H](C)O5)[C@@H](O)[C@@H](C)O4)c(C)c(O)c3c(O)c2C(=O)[C@H]1O[C@H]1C[C@@H](O[C@H]2C[C@@H](O[C@H]3C[C@](C)(O)[C@H](O)[C@@H](C)O3)[C@H](O)[C@@H](C)O2)[C@H](O)[C@@H](C)O1` (some centres undefined) gave Pf growth 96h 0.034µM and Pf growth 48h 0.048µM.
For O=C(CSc1nnc(CCCN2C(=O)c3cccc4cccc(c34)C2=O)n1-c1ccccc1)NCCCN1CCOCC1 the results were Giardia FBPA inh inactive, Pf growth 96h inactive, HCMV inh inactive, Pf growth 48h 9.28µM and Sm TGR block inactive.
`COc1cc(C2C(C#N)=C(N)Oc3cc(C)n(CC4CCCO4)c(=O)c32)cc2c1OCO2` (centres undefined) gave Giardia FBPA inh inconclusive, Pf growth 96h inconclusive, HCMV inh inactive, Pf growth 48h inconclusive and Sm TGR block 45µM.
Screening CC(C)n1cc(NC(=O)COc2ccccc2Cl)cn1 returned Giardia FBPA inh inactive, Pf growth 96h inconclusive, HCMV inh -61.4, Pf growth 48h inactive and Sm TGR block inactive.
Fc1ccc(-c2noc3ncnc(NCC4CCN(Cc5ccc(Cl)cc5)CC4)c23)cc1 was read as HCMV inh -65 and Sm TGR block inactive.
